{"source": "PubChem BioAssay (Tox21)", "note": "Results filed as inconclusive are left out. Activity calls are given as the source filed them. Calls come from the whole dose curve; as a rule, active = well fitted activation curve with a large enough effect in the repeat runs; inconclusive = weak or mixed curves; inactive = flat fitted curve, though single readings scatter. Positions of bridges follow the written chain, without caps; N, C: chain ends. Where a SMILES comes first, the peptide text is derived from it. Non-standard residues stand in square brackets, D forms with d. Residues, ends and D or L forms follow the SMILES beside them. hArg = N=C(N)NCCCC[C@H](N)C(=O)O; Mpa = O=C(O)CCS", "data": [{"assay": "A CellTox Green Cytotoxicity Assay to monitor cytotoxicity in HepG2 cells - 32 hour (AID 1224883); note: nearly all actives have a fitted effect of over 50% in size; note: potency is the fitted concentration of half-maximal effect; for cytotoxicity increase: % is set by controls: 0 for no effect and ±100 for the full control effect", "settings": "CellTox Green fluorescence; series mostly up to 76.8 µM; cytotoxicity increase: at the top concentration", "summary_of_the_method": "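HepG2 cells were seeded together with the CellTox Green dye at 600 cells/well, left 5 h at 37 C/5% CO2, then given compounds in DMSO. Fluorescence from dye bound to dead-cell DNA was read repeatedly over 40 h of treatment at 37 C.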", "values": [{"smiles": "CN(C)CCOC(=O)C(c1ccccc1)C1(O)CCCC1", "note": "(stereo not drawn)", "cytotoxicity increase": "-2.85% [at 35.3 µM] (inactive)"}, {"smiles": "NCc1ccc(S(N)(=O)=O)cc1", "cytotoxicity increase": "-23.4% [at 35.3 µM] (inactive)"}, {"smiles": "COc1cc(/C=C/C(N)=O)cc(OC)c1OC", "cytotoxicity increase": "-14.2% [at 35.3 µM] (inactive)"}, {"smiles": "NC(=O)[C@@H]1CSSCCC(=O)N[C@@H](CCCCN=C(N)N)C(=O)NCC(=O)N[C@@H](CC(=O)O)C(=O)N[C@@H](Cc2c[nH]c3ccccc23)C(=O)N2CCC[C@H]2C(=O)N1", "note": "([Mpa][hArg]GDWPC-NH2; disulfide 1-7)", "cytotoxicity increase": "1.91% [at 35.3 µM] (inactive)"}, {"smiles": "O=C1c2ccccc2C(=O)c2cc(Cl)ccc21", "cytotoxicity increase": "0.512% [at 6.97 µM] (inactive)"}, {"smiles": "Fc1ccccc1", "cytotoxicity increase": "-5.66% (inactive)"}, {"smiles": "CC(C)(CO)C(O)C(=O)NCCCO", "note": "(stereo not drawn)", "cytotoxicity increase": "-1.19% (inactive)"}, {"smiles": "CC(=O)c1cc(C)oc1C", "cytotoxicity increase": "-7.79% (inactive)"}, {"smiles": "COc1cc(OC)nc(O[C@H](C(=O)O)C(OC)(c2ccccc2)c2ccccc2)n1", "cytotoxicity increase": "-3.88% [at 35.3 µM] (inactive)"}, {"smiles": "CCO", "cytotoxicity increase": "-8.78% (inactive)"}, {"smiles": "C=C(C)c1cccc(C(C)(C)N=C=O)c1", "cytotoxicity increase": "-0.541% (inactive)"}, {"smiles": "C=CC/C=C/C", "cytotoxicity increase": "4.29% (inactive)"}, {"smiles": "CCCCCCCCCOC(=O)CCCCC(=O)OCCCCCCC", "Potency": "24.5 µM (active)"}, {"smiles": "CC(=O)N[C@@H](CO)C(=O)N[C@@H](CC(=O)O)C(=O)N[C@@H](CCCCN)C(=O)N1CCC[C@H]1C(=O)O", "note": "(Ac-SDKP-OH)", "cytotoxicity increase": "-2.59% [at 35.3 µM] (inactive)"}, {"smiles": "CCC/C=C(\\C=O)CC", "cytotoxicity increase": "-0.143% (inactive)"}, {"smiles": "CC(C)OC(=O)CCC(=O)OC(C)C", "cytotoxicity increase": "-13.7% (inactive)"}]}, {"assay": "A CellTox Green Cytotoxicity Assay to monitor cytotoxicity in HEK293 cells - 8 hour (AID 1224884); note: nearly all actives have a fitted effect of over 35% in size; note: potency is the fitted concentration of half-maximal effect; for cytotoxicity increase: % is set by controls: 0 for no effect and ±100 for the full control effect", "settings": "CellTox Green fluorescence; series mostly up to 76.8 µM; cytotoxicity increase: at the top concentration", "summary_of_the_method": "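HEK293 cells premixed with CellTox Green dye were seeded at 600 cells/well and left 5 h at 37 C/5% CO2 before pin transfer of 23 nL compound in DMSO. Fluorescence from dye bound to dead-cell DNA was read during 40 h treatment.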", "values": [{"smiles": "COc1ccc2c(c1)c1c3n2CCN(C)C3=NCC1", "cytotoxicity increase": "1.55% [at 35.3 µM] (inactive)"}, {"smiles": "Cn1c(=O)c2[nH]c(Br)nc2n(C)c1=O", "cytotoxicity increase": "-15.1% [at 35.3 µM] (inactive)"}, {"smiles": "CC(=O)C1C(=O)C=C(C)OC1=O", "note": "(stereo not drawn)", "cytotoxicity increase": "-0.668% (inactive)"}, {"smiles": "CN(C)CCN(C)CCO", "cytotoxicity increase": "-15.2% (inactive)"}, {"smiles": "CC(C)C1OCCN1CCOC(=O)NCCCCCCNC(=O)OCCN1CCOC1C(C)C", "note": "(stereo not drawn)", "cytotoxicity increase": "-7.46% (inactive)"}, {"smiles": "CC(=O)O[C@H]1C[C@@H]2CC[C@@]1(C)C2(C)C", "cytotoxicity increase": "0.828% (inactive)"}, {"smiles": "CN1C[C@@H]2C[C@H]1CN2c1cc2c(cc1F)c(=O)c(C(=O)O)cn2C1CC1", "cytotoxicity increase": "-14% [at 15.8 µM] (inactive)"}, {"smiles": "CC1(C)CC(OC(=O)CCCCCCCCC(=O)OC2CC(C)(C)NC(C)(C)C2)CC(C)(C)N1", "cytotoxicity increase": "-2.02% [at 15.8 µM] (inactive)"}, {"smiles": "C=Cc1ccc(C(C)(C)C)cc1", "cytotoxicity increase": "-2.46% (inactive)"}, {"smiles": "CCOc1ccccc1OCC1CNCCO1", "note": "(stereo not drawn)", "cytotoxicity increase": "-0.0692% [at 35.3 µM] (inactive)"}, {"smiles": "N[C@@H](Cc1ccc(O)cc1)C(=O)O", "cytotoxicity increase": "-1.4% [at 6.97 µM] (inactive)"}, {"smiles": "O=C(CCCCC(=O)Nc1c(I)cc(I)c(C(=O)O)c1I)Nc1c(I)cc(I)c(C(=O)O)c1I", "cytotoxicity increase": "-1.48% [at 35.3 µM] (inactive)"}, {"smiles": "O=C1NC(c2ccccc2)(c2ccccc2)C(=O)N1COP(=O)(O)O", "cytotoxicity increase": "-12.6% [at 35.3 µM] (inactive)"}, {"smiles": "OCCN1CCOCC1", "cytotoxicity increase": "16.4% (inactive)"}, {"smiles": "CC(C)c1ccc(C=O)cc1", "cytotoxicity increase": "2.88% (inactive)"}, {"smiles": "COc1c2occc2c(OC)c2c(=O)cc(C)oc12", "cytotoxicity increase": "0.995% [at 35.3 µM] (inactive)"}, {"smiles": "CCCCOCCOC(=O)COc1ccc(Cl)cc1Cl", "cytotoxicity increase": "14.2% (inactive)"}, {"smiles": "CCC(C(=O)OCCN1CCOC(c2ccccc2)C1C)c1ccccc1", "note": "(stereo not drawn)", "cytotoxicity increase": "-6.03% [at 35.3 µM] (inactive)"}, {"smiles": "C=C(C)[C@@H]1CC=C(C)CC1", "cytotoxicity increase": "-0.213% (inactive)"}, {"smiles": "CC(=O)CC(=O)Nc1ccc(C)cc1C", "cytotoxicity increase": "-8.65% (inactive)"}, {"smiles": "c1ccc2cnccc2c1", "cytotoxicity increase": "0.181% (inactive)"}, {"smiles": "CN(C)CCOC(=O)C(c1ccccc1)C1(O)CCCC1", "note": "(stereo not drawn)", "cytotoxicity increase": "4.04% [at 35.3 µM] (inactive)"}, {"smiles": "NCc1ccc(S(N)(=O)=O)cc1", "cytotoxicity increase": "-8.8% [at 35.3 µM] (inactive)"}, {"smiles": "COc1cc(/C=C/C(N)=O)cc(OC)c1OC", "cytotoxicity increase": "0.339% [at 35.3 µM] (inactive)"}, {"smiles": "NC(=O)[C@@H]1CSSCCC(=O)N[C@@H](CCCCN=C(N)N)C(=O)NCC(=O)N[C@@H](CC(=O)O)C(=O)N[C@@H](Cc2c[nH]c3ccccc23)C(=O)N2CCC[C@H]2C(=O)N1", "note": "([Mpa][hArg]GDWPC-NH2; disulfide 1-7)", "cytotoxicity increase": "-1.48% [at 35.3 µM] (inactive)"}, {"smiles": "O=C1c2ccccc2C(=O)c2cc(Cl)ccc21", "cytotoxicity increase": "-6.44% [at 6.97 µM] (inactive)"}, {"smiles": "Fc1ccccc1", "cytotoxicity increase": "9.41% (inactive)"}, {"smiles": "CC(C)(CO)C(O)C(=O)NCCCO", "note": "(stereo not drawn)", "cytotoxicity increase": "0.567% (inactive)"}, {"smiles": "CC(=O)c1cc(C)oc1C", "cytotoxicity increase": "-4.14% (inactive)"}, {"smiles": "COc1cc(OC)nc(O[C@H](C(=O)O)C(OC)(c2ccccc2)c2ccccc2)n1", "cytotoxicity increase": "2.98% [at 35.3 µM] (inactive)"}, {"smiles": "CCO", "cytotoxicity increase": "-8.42% (inactive)"}, {"smiles": "C=C(C)c1cccc(C(C)(C)N=C=O)c1", "cytotoxicity increase": "-4.95% (inactive)"}, {"smiles": "C=CC/C=C/C", "cytotoxicity increase": "-4.58% (inactive)"}, {"smiles": "CCCCCCCCCOC(=O)CCCCC(=O)OCCCCCCC", "Potency": "38.9 µM (active)"}, {"smiles": "CC(=O)N[C@@H](CO)C(=O)N[C@@H](CC(=O)O)C(=O)N[C@@H](CCCCN)C(=O)N1CCC[C@H]1C(=O)O", "note": "(Ac-SDKP-OH)", "cytotoxicity increase": "-3.77% [at 35.3 µM] (inactive)"}, {"smiles": "CCC/C=C(\\C=O)CC", "cytotoxicity increase": "-4.17% (inactive)"}, {"smiles": "CC(C)OC(=O)CCC(=O)OC(C)C", "cytotoxicity increase": "-3.16% (inactive)"}]}]}
